Assay results from PubChem BioAssay (NCI).
This is part of a sample that, as a whole, favours compounds with a hit. Of some 83,000 tested, about 20% had one in any assay.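 Treatment: one concentration, 48 hours, 96-well format. Scoring: percent growth, with anything below 10 considered active.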 Calls of active or inactive are those of the source.

tested on: OVCAR-5 ovarian; experiment: NCI-60 one-dose screen, 48 h (100 = growth as untreated, 0 = no growth, -100 = all killed); details: 10 µM unless noted

Row | Compound | growth
1 | CCOC(=O)C1=C(C)NC(SCc2nnc(-c3ccc(Cl)cc3)o2)=NC1c1ccc(Cl)cc1 (stereo not given) | 89.6% (inactive)
2 | O=Cc1ccc2nc(C(Cl)(Cl)Cl)ccc2c1 | 108% (inactive)
3 | CCCc1n(Cc2ccc3ccccc3c2)c2ccccc2[n+]1Cc1ccc2ccccc2c1 | -27.1% (active)
4 | CC(CN1CCN(CCOCCO)CC1)CN1c2ccccc2Sc2ccc(Cl)cc21 (stereo not given) | 71.7% (inactive)
5 | Clc1ccc(Nc2ncnc3c2sc2ncccc23)c(Cl)c1 | 59.5% (inactive)
6 | COc1ccc(/C=C(/C(=O)N2CCN(c3ccccc3)CC2)c2cc(OC)c(OC)c(OC)c2)cc1O | 51.2% (inactive)
7 | C#CCNC(=S)N/N=C(\C)c1ccccn1 | 35.1% (inactive)
8 | CC(C)NC(=O)OCC#CCOC(=O)NC(C)C | 110% (inactive)
9 | Cc1cc(C)c2c(n1)sc1c(Nc3ccc(Cl)cc3Cl)ncnc12 | 57.5% (inactive)
10 | CCCCn1cnc(-c2cc(-c3ccccc3)cc(C(F)(F)F)c2)n1 | 113% (inactive)
11 | O=C1c2ccccc2C(=O)c2c1oc1ccc3ccccc3c21 | 130% (inactive)
12 | COC1=CC(c2ccc[nH]2)=N/C1=C\c1[nH]c(C)c(C(=O)CCCCCCCCC(=O)O[C@H]2CC[C@H]3C4CCc5cc(O)ccc5C4CC[C@]23C)c1C (stereo not given in full) | 52.1% (inactive)
13 | CCSc1ccc([C@@H]2[C@@H](N)C(=O)N2c2cc(OC)c(OC)c(OC)c2)cc1 | 42.7% (inactive)
14 | COc1ccc2[nH]cc(C(c3ccc(Cl)cc3)N3CCCC3)c2c1 (stereo not given) | 101% (inactive)
15 | Oc1[nH]c2ccc(Cl)cc2c1/C=c1/ccc2c(c1)N=C(c1ccc(F)cc1)N=2 | 103% (inactive)
